An excerpt weighted towards active compounds, which were near 28% of everything screened.
CYP2C19 act – human CYP2C19 activators, primary screen, biochemical, luminescence; Cytochrome P450 2C19 (Homo sapiens), P33261; 96,000 tested, under 10 active; recombinant CYP2C19, luciferin-H EGE luminescence; stronger effect = higher value; 0 = fully inhibited enzyme, 1 = untreated enzyme; activation factor at 5 µM;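 active = activation factor of at least 2 at 5 µM in the primary screen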
Target sequence (P33261 whole entry, looked up): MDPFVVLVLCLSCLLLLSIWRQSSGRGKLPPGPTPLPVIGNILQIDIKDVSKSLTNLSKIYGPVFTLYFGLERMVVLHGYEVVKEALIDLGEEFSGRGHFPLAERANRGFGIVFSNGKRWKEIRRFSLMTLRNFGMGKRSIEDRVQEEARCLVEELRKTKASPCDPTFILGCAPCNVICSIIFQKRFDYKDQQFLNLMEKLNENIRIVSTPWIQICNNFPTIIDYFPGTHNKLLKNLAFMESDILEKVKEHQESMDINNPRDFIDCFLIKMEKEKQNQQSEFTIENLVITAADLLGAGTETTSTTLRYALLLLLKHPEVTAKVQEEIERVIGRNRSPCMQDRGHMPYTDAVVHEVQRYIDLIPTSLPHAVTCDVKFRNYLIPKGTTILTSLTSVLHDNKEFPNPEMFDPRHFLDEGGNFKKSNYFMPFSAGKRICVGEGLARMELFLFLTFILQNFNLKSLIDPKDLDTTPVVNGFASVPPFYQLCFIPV
Mac1 fbg inh – inhibitors of CD11b/CD18 adhesion to fibrinogen, primary screen, K562 cells, luminescence. Integrin beta-2 (Homo sapiens) + Integrin alpha-M (Homo sapiens), P05107+P11215. ATPlite luminescence; Mn2+ added to activate the integrin. inhibition, % at 10 µM. actives 0.54% (n = 93,000);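 active = primary inhibition of 50% or more at 10 µM, then 40% or more on retest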
CYP2C9 inh – blockers of cytochrome P450 2C9 activity – biochemical, luminescence, ADME assay, primary screen | P11712 | CYP2C9 Supersomes, luciferin-H conversion | inhibition, % at 5 µM | actives 20% (n = 96,000);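 active = blocking of liver enzyme CYP2C9 beyond about 50% at 5 µM, limit read from the data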
CYP2C19 inhib – blockers of cytochrome P450 2C19 activity – biochemical, luminescence, ADME assay, primary screen; actives 21% (n = 96,000); CYP2C19 Supersomes, luciferin-H EGE luminescence, 30 min; inhibition, % at 5 µM;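 active = CYP2C19 inhibition above a set limit at 5 µM in the primary screen, cut at about 50% in these data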
CYP2C9 activ – human CYP2C9 activators, primary screen, biochemical, luminescence. actives 1.4% (n = 96,000). activation factor at 5 µM. Cytochrome P450 2C9 (Homo sapiens), P11712. AID 1024, 2008. recombinant CYP2C9, luciferin-H conversion; stronger effect = higher value; factor 1 = untreated enzyme, 0 = blocked;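 active = activation factor of 2 or more for CYP2C9 at a 5 µM dose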
CD11b adhes enh – enhancers of CD11b/CD18 adhesion to fibrinogen, primary screen, K562 cells, luminescence. AID 1499, 2009. Integrin beta-2 (Homo sapiens) + Integrin alpha-M (Homo sapiens), P05107+P11215. actives 0.07% (n = 93,000). activation, % at 10 µM. ATPlite luminescence;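 active = 10 µM primary screen giving 50% or more activity, confirmed by 40% or more on retest at that dose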
Large screens that a line does not name were inactive.

Cc1ccc(S(=O)(=O)Nc2cc(Cl)c(O)cc2C)cc1	CYP2C19 inhib 98, CYP2C9 activ 2.3
Cc1ccc2nc(Nc3nc(-c4ccccc4)cc(=O)[nH]3)nc(C)c2c1	CYP2C9 inh 54.8 (no result: Mac1 fbg inh, CD11b adhes enh)
CCCOc1ccc(C(=O)c2nc3c(n2O)CCCC3)cc1	none
CC1C(c2ccccc2)C(C#N)(C#N)C2(C#N)C(=O)NC1(N)C2C (stereo not drawn)	CYP2C19 inhib 98
C=CCn1nnnc1SCC(=O)Nc1ccccc1C(=O)OC	CYP2C19 inhib 91.4
Nc1cc(C(=O)N2CCCC2)cc(C(=O)N2CCCC2)c1	none
CCOC(=O)c1cccc(NC(=O)CCc2nc(-c3ccccc3F)no2)c1	none
CCSc1nc2ccc(N3C(=O)C4C5C=CC(C5)C4C3=O)cc2s1 (stereo not drawn)	none (no result: CYP2C19 act, CYP2C9 inh, CYP2C19 inhib, CYP2C9 activ)
COc1cccc(C(=O)Nc2ccccc2N2CCCC2)c1	CYP2C19 inhib 68.7
CCCCC(=O)Nc1ccc(C(=O)NN2C(=O)c3ccccc3C2=O)cc1	none
COc1ccc(CCC(=O)Nc2nc3ccccc3[nH]2)cc1OC	none
S=C1NC(c2ccccc2)=NCN1c1ccc(Cl)cc1	CYP2C19 inhib 80
O=C(NCc1ccccc1)C(c1ccccc1)N(Cc1cccs1)C(=O)c1cnccn1 (stereo not drawn)	CYP2C19 inhib 62
CCC(c1nnnn1C(C)(C)C)N1CCN(c2cc(Cl)ccc2C)CC1 (stereo not drawn)	CYP2C9 inh 79
COc1cccc2c(=O)n(CC(=O)N3CCCCC3)ccc12	none
CC(=O)c1cccc(N(C(=O)c2ccco2)C(C(=O)NC2CCCC2)c2ccncc2)c1 (stereo not drawn)	none
CN(CC(=O)Nc1cccc2ccccc12)c1ccc(S(=O)(=O)N2CCOCC2)cn1	none
Cc1cccc(N(C(=O)CCC(=O)Nc2cc(C)on2)C(C(=O)NC2CCCC2)c2ccncc2)c1 (stereo not drawn)	CYP2C9 inh 83.8, CYP2C19 inhib 81.0
COc1ccc(C(=O)NCCSCc2ccc(C)cc2)cc1	CYP2C9 inh 53.3, CYP2C19 inhib 55.2 (no result: Mac1 fbg inh, CD11b adhes enh)
O=c1[nH]c(CN2CCC(c3nc4ccccc4s3)CC2)nc2sc3c(c12)CCC3	none
Cc1ccc2[nH]c(=O)c(CN(Cc3cccnc3)C(=O)c3ccncc3)cc2c1	CYP2C9 inh 80, CYP2C19 inhib 91
Cc1cccc(N2CCN(C(=O)CCCn3c(=S)[nH]c4cc5c(cc4c3=O)OCO5)CC2)c1C	CYP2C9 inh 59
O=C(Nc1ccc(S(=O)(=O)Nc2ncccn2)cc1)c1ccco1	none
O=C(c1ccc(CS(=O)(=O)c2ccccc2)o1)N1CCOCC1	none
CN1CCN(c2ccccc2NC(=O)Cc2cn(C)c3ccccc23)CC1	none
COCCn1c(SCc2c(F)cccc2Cl)nc2c1c(=O)[nH]c(=O)n2C	none
COc1ccc(C(=O)N2CC3(C)CC2CC(C)(C)C3)cc1 (stereo not drawn)	none
CCOC(=O)C1=C(C)NC(C)=C(C(=O)OCC)C1/C=C/c1ccccc1OC	none (no result: CYP2C19 act, CYP2C9 inh, CYP2C19 inhib, CYP2C9 activ)
Cc1nc2cc(N3CCCCC3)c(NC(=O)c3ccncc3)cc2c(=O)n1Cc1ccccc1	CYP2C9 inh 81
Cc1ccc(CSCC(=O)NCc2cccnc2)cc1	none (no result: CYP2C19 act, CYP2C9 inh, CYP2C19 inhib, CYP2C9 activ)
Cc1cc(N2CCCC2=O)c(N)cc1N	none
CC(C)CCNc1nnnc2c1sc1nc(N3CCOCC3)c3c(c12)CC(C)(C)SC3	CYP2C9 inh 85
Cc1ccc(NC(=O)CSc2nnc(-c3cnccn3)n2Cc2ccco2)cc1	none
Cc1ccc(/C=N/NC(=O)CNC(=O)Cc2ccccc2)o1	none (no result: CYP2C19 act, CYP2C9 inh, CYP2C19 inhib, CYP2C9 activ)
CC(=O)c1cccc(NC(=O)c2ccc(S(=O)(=O)N3CCCCC3)cc2)c1	none
CC(C)Cn1[nH]c2c3c(ccc2c1=O)C(=O)c1ccccc1C3=O	CYP2C9 inh 80, CYP2C19 inhib 61 (no result: Mac1 fbg inh, CD11b adhes enh)
CC(C)N(C(=O)CSc1nnc(CN2CCCCCC2=O)n1-c1ccccn1)C(C)C	none
Cc1nc(NNC(=O)c2ccc(Cl)cc2Cl)cc(-c2ccccc2)n1	CYP2C9 inh 51.3
Cc1ccc2[nH]c(=O)c(CN(CC3CCCO3)S(=O)(=O)c3c(C)ccc4nsnc34)cc2c1 (stereo not drawn)	CYP2C9 inh 52
CCN(CC)S(=O)(=O)c1cccc(C(=O)Nc2cc(C)cc(C)c2)c1	none (no result: Mac1 fbg inh, CD11b adhes enh)
CCCCCn1c(N)c(-c2nc3ccccc3s2)c2c([N+](=O)[O-])nn(CC)c(=O)c21	CYP2C9 inh 72.4
O=C(OCC(=O)N1CCN(C(=O)c2ccco2)CC1)c1cc(-c2cccc(Br)c2)nc2ccccc12	CYP2C9 inh 61.1
O=[N+]([O-])c1cc(S(=O)(=O)N2CCCCCC2)ccc1F	none (no result: CYP2C19 act, CYP2C9 inh, CYP2C19 inhib, CYP2C9 activ)
CCN(CCCNS(=O)(=O)c1ccc2c(c1)CCN2C(C)=O)c1cccc(C)c1	CYP2C19 inhib 62
O=C(c1ccco1)N1CCN(C/C=C/c2ccccc2)CC1	none
Cn1c(=O)nc2n(Cc3ccccc3)c3cccc(Cl)c3cc-2c1=O	none (no result: CYP2C19 act, CYP2C9 inh, CYP2C19 inhib, CYP2C9 activ)
Cc1ccccc1C1CC(c2ccc(F)cc2)Nc2nc(N)nn21 (stereo not drawn)	CYP2C9 inh 84, CYP2C19 inhib 69
Cc1nc2ccc(F)cc2cc1C(=O)NC(C)C	none
COc1ccc(OC)c(C(=O)c2coc3ccc(O)cc23)c1	CYP2C9 inh 73, CYP2C19 inhib 70
Cc1cc(C)c(S(=O)(=O)N2CCCC(C(=O)NCCC3=CCCCC3)C2)c(C)c1 (stereo not drawn)	none (no result: Mac1 fbg inh, CD11b adhes enh)
COc1ccc(/C=N/NC(=O)c2ccc(Br)cc2)cc1Cn1cc(Cl)cn1	none (no result: CYP2C19 act, CYP2C9 inh, CYP2C19 inhib, CYP2C9 activ)
CC(C)C(=O)NCCc1nc2ccccc2n1CCOc1ccccc1	none (no result: CYP2C19 act, CYP2C9 inh, CYP2C19 inhib, CYP2C9 activ)
CS(=O)(=O)Nc1ccc(N2CCCCC2)c(Cl)c1	none (no result: Mac1 fbg inh, CD11b adhes enh)
COc1ccnc(NCc2ccc(Cl)cc2)c1C#N	CYP2C19 inhib 100
CC1=C(C(=O)OC2CCCCC2)C(c2ccco2)C2=C(CC(C)(C)CC2=O)N1 (stereo not drawn)	none
CNC(=O)C1CC(=O)N(Cc2ccc(OC)c(OC)c2)C(=Nc2ccc(OC)cc2)S1 (stereo not drawn)	none (no result: Mac1 fbg inh, CD11b adhes enh)
COc1ccc(C2C=C(c3ccc(C)c(C)c3)Nc3ncnn32)c(OC)c1OC (stereo not drawn)	CYP2C9 inh 92, CYP2C19 inhib 96
CC1(C)OC(=O)C(C(c2ccccc2)C(C#N)C(N)=O)=C(O)O1 (stereo not drawn)	none
O=C(CSc1nnc(-c2cc3ccccc3cc2O)n1Cc1ccco1)c1ccc(F)cc1	CYP2C9 inh 100, CYP2C19 inhib 94
CCc1ccc(NC(=O)N(CCOC)C2CCN(C(C)=O)CC2)cc1	none
CC(C)(C)C(=O)c1cn(CC(=O)NCc2ccc3c(c2)OCO3)c2ccccc12	CYP2C9 inh 50.5, CYP2C19 inhib 52.7
Clc1ccc(CSc2nnc(-c3ccncc3)o2)c(Cl)c1	CYP2C9 inh 70.4, CYP2C19 inhib 80.7
Nc1ccc(S(=O)(=O)c2ccc(Cl)cc2)cc1	CYP2C19 inhib 86, CYP2C9 activ 3.7
O=C(c1ccc(Cl)cc1)C(Cn1cncn1)C(Sc1ccccc1)c1ccccc1 (stereo not drawn)	CYP2C9 inh 100.3, CYP2C19 inhib 98.5
